According to PubChem BioAssay (NCI):
This is part of a sample that, as a whole, favours compounds with a hit. Of some 83,000 tested, about 20% had one in any assay.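 Testing used 96-well plates and a 48-hour single-concentration exposure. Example: -40 means 40% of the starting cells died.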 Active and inactive are the calls of the source. How the source made its calls: active means growth percent below 10; inactive means the rest.

Tested on: NCI-H460 lung
Test: NCI-60 one-dose screen, 48 h (100 = growth as untreated, 0 = no growth, -100 = all killed)
Conditions: 10 µM unless noted

Compound	growth
Nc1cc2nc3ccccc3sc-2cc1=O	75% (inactive)
COc1ccc(C(=O)/C=C/c2c(Cl)c3c(c(OC)c2Cl)OCC(=O)N3)cc1	12% (inactive)
COc1cc(NCCCCN=C(N)NC(N)=NC(C)C)c2ncccc2c1	74.4% (inactive)
CC/C=C\C[C@H](F)C/C=C1/C(=O)C=C[C@@H]1C/C=C\CCCC(=O)OC	1.34% (active)
C=C(CN1CCN(c2cccc(C(F)(F)F)n2)CC1)c1ccc(C(=O)Nc2ccccc2N)cc1	7.02% (active)
Cn1cc(-c2csc(-c3cn(C)c4ncccc34)n2)c2ccccc21	11.7% (inactive)
COc1ccc2nc3cc(Cl)ccc3c(N3CCN(c4nccc(Nc5ccc(Cl)cc5)n4)CC3)c2c1	67% (inactive)
CCN(CC)CCCC(C)N/C(=C1\C(=O)NC(=O)\C1=C(/NC(C)CCCN(CC)CC)c1cccc(OC)c1)c1cccc(OC)c1 (stereo not drawn)	-38.1% (active)
CC(=O)C1=C(O)C=C2Oc3c(C(=O)/C=C/c4ccccc4)c(O)c(C)c(O)c3[C@]2(C)C1=O	40.9% (inactive)
O=C1/C(=C/c2ccc(Cl)c(Cl)c2)CN(C(=O)CCN2CCC(=NO)CC2)C/C1=C\c1ccc(Cl)c(Cl)c1	-66% (active)
CCOC(=O)/C=C/C(=O)[C@H](CC(C)C)NC(=O)[C@H](Cc1ccccc1)NC(=O)OCc1ccccc1	84.9% (inactive)
Cc1cc2cc3cc(C)c(N(C)C)cc3[n+](C)c2cc1N(C)C	10.9% (inactive)
COC(=O)[C@@H]1CC[C@]2(C)[C@H](CC[C@@H]3O[C@@]32C)[C@@]1(C)CC(=O)c1ccoc1	101% (inactive)
O=C(O)c1ccccc1Nc1cccc(S(F)(F)(F)(F)F)c1	102% (inactive)
COc1ccc(C2c3ccc4ccccc4c3Oc3ncnc(N)c32)cc1 (stereo not drawn)	92.4% (inactive)
CN1CCN(Cc2ccc(NC(=O)c3cncc(C#Cc4cnc(N)c5cccnc45)c3)cc2C(F)(F)F)CC1	7.81% (active)
COc1ccc(OCC(=O)Nc2ccc(-c3nc4ccccc4s3)cc2C)cc1	95.5% (inactive)
Oc1ccc2c(=S)cc(-c3ccc(Br)cc3)oc2c1O	3.24% (active)
O=C1CC(c2nc3ccccc3s2)CN1C1CCCCC1 (stereo not drawn)	105% (inactive)

Compound	growth
COc1cccc(-n2cc(-c3nc(Nc4cc(C)[nH]n4)c4ccccc4n3)nn2)c1	44.9% (inactive)
CCN(CC)CC#CCOC(=O)[C@]1(C)CCC[C@@]2(C)[C@H]1CC(C=O)=C1C=C(C(C)C)CC[C@@H]12	64% (inactive)
CC(=O)Nc1ccc2c(c1)c(NC(C)=O)nn2C(=O)Nc1ccc(Cc2ccccc2)cc1	76.4% (inactive)
Cc1cc(Nc2nc(N3CCNCC3)nc3ccccc23)n[nH]1	93.4% (inactive)
COC(=S)SCN(CSC(=S)OC)c1ccc(Cl)cc1	87% (inactive)
CCN(CC)CCC(=O)Nc1ccc(Cn2nnc3c2C(=O)c2nnn(Cc4ccc(NC(=O)CCN(CC)CC)cc4)c2C3=O)cc1	-29.7% (active)
O=C(CCCCN1CCOCC1)Nc1ccc(Cn2nnc3c2C(=O)c2nnn(Cc4ccc(NC(=O)CCCCN5CCOCC5)cc4)c2C3=O)cc1	-39.8% (active)
COc1ccc(C(=O)c2sc3nc(-c4ccccc4OC)ccc3c2N)cc1OC	51.7% (inactive)
O=C1C[C@H](N2C(=O)c3ccccc3S2(=O)=O)C2CO[C@@H]1O2	103% (inactive)
CC(=O)C1=C(O)C=C2Oc3c(C(=O)/C=C/c4cc(C(F)(F)F)cc(C(F)(F)F)c4)c(O)c(C)c(O)c3[C@]2(C)C1=O	-32.6% (active)
CCN(CC)c1ccc(/C=C/C2=[N+](C)c3ccccc3C2(C)C)cc1	3.05% (active)
c1ccc2c(Nc3cccc4ccccc34)cccc2c1	42.9% (inactive)
CCCCCCCCCCCCCC(=O)C(C)N (stereo not drawn)	4.75% (active)
CCOC(=O)C(CC)n1c(=O)c2cc(OC)c(OC)cc2c2cnc3[nH]ccc3c21 (stereo not drawn)	72.4% (inactive)
O=C1C2CC=CCC2C(=O)N1CNc1ccc(Cl)cc1 (stereo not drawn)	107% (inactive)
Cc1ccc(SCN2CCN(c3cccc(Cl)c3)CC2)cc1	98.4% (inactive)
Cc1nc2nc(N)nc(N)c2nc1C	108% (inactive)
CSc1[nH]c2ncnc(N)c2c1C#N	99.6% (inactive)
O=C(CN1CCOCC1)Nc1ccc(Cn2nnc3c2C(=O)c2nnn(Cc4ccc(NC(=O)CN5CCOCC5)cc4)c2C3=O)cc1	5.66% (active)
